# A selection: hits, their analogues and other compounds. The true share with any hit is near 2%.
# A3G deaminase = blocks human APOBEC3G single-stranded DNA deamination; Q9HC16; recombinant A3G, ssDNA deamination FAM/TAMRA fluorescence; inhibition, % at 20 µM; hit rate 0.28% among 330,000;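 active means inhibition of at least 40% at 20 µM, with no more than 30% in the related APOBEC3A deaminase screen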;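 further: plate controls were DMSO wells with A3G for no effect and wells lacking A3G enzyme for full effect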
# Target sequence (Q9HC16 whole entry, looked up): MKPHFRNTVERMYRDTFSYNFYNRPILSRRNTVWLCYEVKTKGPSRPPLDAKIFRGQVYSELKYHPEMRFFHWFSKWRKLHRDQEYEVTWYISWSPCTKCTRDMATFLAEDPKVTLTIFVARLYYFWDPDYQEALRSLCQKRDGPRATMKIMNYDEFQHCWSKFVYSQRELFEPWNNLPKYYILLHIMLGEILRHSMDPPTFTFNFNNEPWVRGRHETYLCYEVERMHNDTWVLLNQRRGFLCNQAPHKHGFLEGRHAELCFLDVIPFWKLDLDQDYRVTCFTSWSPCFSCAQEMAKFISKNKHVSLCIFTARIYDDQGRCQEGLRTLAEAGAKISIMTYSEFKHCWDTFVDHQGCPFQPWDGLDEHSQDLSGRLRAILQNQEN
# NPR2 activator = GC-B (human) receptor activation. HEK293-GC-B cells, CNP EC30, cGMP TR-FRET; 0% at EC30 CNP, 100% saturating CNP. hit rate 0.11% among 370,000. activation, % at 10 µM. AID 1920062. P20594;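 active means activation at 10 µM reaching about 35% in either raw or pattern-adjusted values, limit read from the data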
# GC-A act = GC-A (human) enzyme activation; activation, % at 10 µM; HEK293 GC-A cells, cGMP TR-FRET, EC30 ANP; 0% at EC30 ANP, 100% saturating ANP; hit rate 0.14% among 370,000; in the data active means activation above about 40%
# APOBEC3A inh = human APOBEC3A DNA deaminase inhibition; recombinant A3A, FAM/TAMRA ssDNA deamination fluorescence; hit rate 0.41% among 330,000; P31941; inhibition, % at 20 µM;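 active means at least 40% inhibition at 20 µM here, with at most 30% in a related deaminase screen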;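 further: plate controls were A3A with DMSO for no effect and wells lacking A3A enzyme for full effect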
# Target sequence (P31941 whole entry, looked up): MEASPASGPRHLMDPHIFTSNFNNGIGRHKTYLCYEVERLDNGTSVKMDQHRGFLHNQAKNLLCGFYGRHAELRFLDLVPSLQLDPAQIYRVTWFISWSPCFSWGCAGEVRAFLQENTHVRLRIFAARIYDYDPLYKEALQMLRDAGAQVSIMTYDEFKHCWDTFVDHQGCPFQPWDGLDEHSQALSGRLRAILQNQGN
# PfG6PD inh = PfG6PD (Plasmodium falciparum) enzyme inhibition; PfGluPho enzyme, NADPH resazurin-diaphorase fluorescence; inhibition, % at 20 µM; hit rate 0.78% among 350,000; AID 504690;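 active means inhibition reaching at least a set limit at 20 µM in the primary screen, cut at about 59% in these data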;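 further: 0% = DMSO wells with substrate and 100% = DMSO wells lacking glucose-6-phosphate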
# Neddyl block = inhibitors of human cullin neddylation | P61081+Q13564 | TR-FRET cullin neddylation, biochemical | inhibition, % at 25 µM | hit rate 0.58% among 360,000; in the data active means inhibition above about 36%
# Neddyl conf = confirmation of human cullin neddylation inhibitors; TR-FRET cullin neddylation biochemical assay; shares compounds with Neddyl block; hit rate 13% among 1,800; calls only at 25 µM; in the data active means inhibition above about 40%;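 further: neddylation substrate is the cullin 1 ring ligase complex with SKP2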
# * = called active by the depositor; i = inactive; . = no result shown; + = active, no number.
SMILES,A3G deaminase,NPR2 activator,GC-A act,APOBEC3A inh,PfG6PD inh,Neddyl block,Neddyl conf
COc1ccc(Nc2nc(N3CCCCC3)nc3ccccc23)c(OC)c1,-1.3,-5.9,-6.0,-1.5,-8.4,40.1*,.
C/C(=N\NC(=O)C1CC1)c1ccc(NC(=O)c2ccc(Br)o2)cc1,-9.8,4.8,7.1,-2.3,.,.,.
Cc1ccc(-c2nn(-c3ccccc3)cc2C2CC(c3cccs3)=NN2C(=O)CCC(=O)O)cc1 (stereo unspecified),-2.8,-1.6,1.4,-2.0,8.3,40.9*,i
COc1cccc(N=c2oc3cc(O)ccc3cc2C(=O)NCC2CCCO2)c1 (stereo unspecified),-1.6,26.5,22.0,5.7,3.8,43.6*,i
Cc1ccc(-c2ccc(/C=C/C(=O)c3ccccc3)o2)cc1,21.6,3.2,1.2,-3.0,11.3,-0.8,.
NC(=O)c1ncn([C@@H]2O[C@H](C(=O)N[C@H](Cc3c[nH]c4ccccc34)C(=O)N3CCN(C(=O)C4CC4)CC3)[C@@H](O)[C@H]2O)n1,.,1.7,-0.3,.,.,.,.
CCN(CC)C(=O)c1ccc2nc(-c3ccccc3)c(-c3ccccc3)nc2c1,-0.2,-2.7,-5.4,2.0,-24.3,44.2*,i
CC(C)c1cc(NCCN2CCOCC2)n2c(nc3ccccc32)c1C#N,.,-0.8,6.3,.,10.6,37.7*,i
O=c1c2sc3nc(N4CCOCC4)c4c(c3c2ncn1CCc1ccccc1)CCCC4,-7.4,23.0,16.2,-5.3,18.7,-132.6,.
O=C(/C=C(\Nc1cccc(F)c1)c1ccccc1)c1ccccc1,.,1.3,-0.4,.,.,.,.
Nc1nnc(N)c2ccccc12,-7.7,-1.4,5.0,-0.6,11.5,39.5*,i
c1ccc2c(c1)N=C(N1CCN(Cc3ccc4c(c3)OCO4)CC1)c1ccccc1S2,.,-11.5,-17.5,.,.,.,.
COc1cc(/C=C/C(=O)OCC(=O)Nc2cc(S(=O)(=O)N(C)C)ccc2Cl)ccc1O,-5.0,-11.3,-8.2,-0.2,11.3,.,.
O=C(CN1c2cccc3cccc(c23)S1(=O)=O)Nc1ccc(F)c(F)c1F,1.9,1.4,-4.6,3.1,-2.0,41.6*,i
Clc1ccc(-n2nnc(-c3cccnc3Cl)n2)cn1,3.3,-5.3,-1.6,3.9,-7.9,5.9,.
CCOC(=O)c1nc(C)sc1-c1ccnn1S(=O)(=O)c1cccc(Cl)c1,-6.2,2.7,3.1,-5.2,-1.1,75.9*,i
COC(=O)c1ccc(Cn2cnc3c(sc4nc(N5CCOCC5)c5c(c43)CCCC5)c2=O)o1,3.5,48.6*,41.0*,6.1,16.2,-280.4,.
COc1cc(C)ccc1Oc1nc(-c2ccccc2O)nc2ccccc12,-4.6,-4.5,-7.0,-1.6,2.7,-55.2,.
O=S1(=O)CC2c3ccccc3CN2CN1Cc1ccc(F)cc1 (stereo unspecified),.,3.9,-0.9,.,.,.,.
O=C(COc1ccc2c3c(c(=O)oc2c1)CCCC3)N[C@@H](Cc1ccccc1)C(=O)O,-9.6,-2.0,3.6,-4.4,-27.7,45.4*,.
CN(C)[C@@H]1CCN(c2cccc3c2S(=O)(=O)N(C2CC2)CCCO3)C1,.,3.6,2.5,.,.,.,.
COc1ccc2[nH]c(=O)c(CN(Cc3nnnn3Cc3ccc(F)cc3)CC3CCCO3)cc2c1 (stereo unspecified),-3.4,-5.7,-4.0,-2.5,-5.5,45.7*,i
CC(c1c[nH]c2ccccc12)c1cn(C)c2ccccc12 (stereo unspecified),.,-1.8,-1.7,.,.,.,.
CCN(CC)CCNC(=O)Cn1c(-c2ccccn2)nc2ccccc21,-6.4,1.0,-0.3,-0.1,5.0,47.5*,+
COc1ccc(CCNC(=O)c2cc3c(=O)n4ccccc4nc3n(CCN3CCOCC3)c2=N)cc1,-3.0,-3.1,6.4,-3.4,-1.1,40.4*,i
SMILES,A3G deaminase,NPR2 activator,GC-A act,APOBEC3A inh,PfG6PD inh,Neddyl block,Neddyl conf
O=C(COC(=O)c1cc([N+](=O)[O-])ccc1NCCO)Nc1cccnc1Cl,-1.9,57.1*,55.9*,-0.6,2.1,-33.5,.
COc1ccc(CCNC(=O)Nc2ccc3c(c2)[C@]2(CC(=O)N(CC(C)C)C2c2ccccc2)C(=O)N3C)cc1OC (stereo partly specified),.,-2.7,-2.1,.,.,.,.
O=C(Oc1ccc(/C=N/NC(=O)c2ccccc2O)cc1)c1ccccc1,0.1,3.6,2.5,1.3,-15.4,39.2*,i
COCCCNC(=O)C[C@H]1C[C@@]2(C(=O)OC)C(=C[C@H](C3CCCC3)O[C@@H]2C)N(Cc2ccccc2)C1=O,.,-5.8,-5.4,.,.,.,.
CCOc1ccc2ccccc2c1/C=N/NC(=O)c1cc(C)[nH]n1,-5.3,10.3,-2.6,-3.8,54.7,-9.7,.
O=c1ccc2cc3c(-c4ccccc4)coc3cc2o1,-7.0,3.3,-0.5,-5.3,6.3,45.6*,i
O=C(Nc1cc2c3c(c1)C1CCCC1CN3CC1CCCC21)c1ccccc1 (stereo unspecified),13.9,-3.6,5.4,-4.0,15.0,50.5*,i
O=c1sc2ccccc2c(=O)n1Cc1ccccc1F,-7.6,2.1,2.2,-2.9,1.8,4.9,.
CCN(CC)c1ccc(/C=N/n2nnnc2N)c(O)c1,-10.2,-8.8,-0.6,-1.1,7.6,41.4*,+
CCN(CC)C(=O)c1ccc2nc3ccccc3nc2c1,-4.3,1.9,3.2,-0.8,1.6,-10.5,.
CCOC(=O)c1c(-c2ccccc2)oc2ccc(O)c(CN(C)C)c12,-5.1,-11.8,-16.0,-1.7,-5.8,5.9,.
O=C(O)c1cccc2c1C(=O)c1ccccc1C2=O,0.7,-0.5,0.7,2.5,-7.3,-73.1,.
COc1ccc(/C=N/NC(=O)c2ccccc2O)cc1Cn1cc(Cl)cn1,-7.3,2.4,-0.1,-3.0,-15.3,47.6*,+
COC(=O)[C@]1(C#N)CC(=O)N(C)[C@@H]1c1ccccc1,.,-8.5,1.8,.,.,.,.
CCSC1=C(C#N)C(CC(C)C)C2=C(CCCC2=O)N1 (stereo unspecified),-1.2,-0.5,1.7,2.8,17.2,37.7*,i
NC(=O)c1nsc(C(=O)N(CCc2ccccc2)C(C(=O)NC2CCCC2)c2ccco2)c1N (stereo unspecified),5.7,.,.,1.8,21.2,50.4*,i
C[C@H](CCC(=O)N(c1ccccc1)c1ccccc1)CC1CCCCC1,.,3.5,-1.5,.,.,.,.
O=c1[nH]c2cc3c(cc2cc1CN(Cc1ccc2c(c1)OCO2)Cc1nnnn1CC1CCCO1)OCO3 (stereo unspecified),-1.3,-5.0,-2.9,6.1,15.1,38.9*,i
COc1ccc(-n2c(=S)[nH]c3[nH]ncc3c2=O)cc1,-2.3,1.1,0.2,-3.8,49.5,14.8,.
O=C(Nc1ccc2nc(-c3ccco3)[nH]c2c1)c1cccs1,-3.3,-1.7,3.8,1.0,29.8,45.0*,i

# Compound activity deposited in PubChem by Sanford-Burnham Center for Chemical Genomics.
